Sampled rows, rich in hits. Any-hit rate of the full collection: about 11%.
Pf growth 96h – Primary qHTS for delayed death inhibitors of the malarial parasite plastid, 96 hour incubation | P. falciparum luciferase reporter growth, 96 h | Potency, µM (titrated, usually from 28.7 µM), for inactives: at the top dose activity change, negative = inhibition, hits mostly inhibitors | 320,000 tested, 6.9% active | AID 504834, 2011
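Infected RBCs, 2% Hct / 0.05% parasitemia final; luciferase-reporter P. falciparum; cpd 96 h, 37 C, 5% CO2; luciferase detection reagent; luminescence.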
HCV inh – qHTS Assay for Inhibitors of Hepatitis C Virus (HCV); Huh7.5.1 HCVcc-Cre infection, luciferase reporter, 44 h; Potency, µM (top dose mostly 41.8 µM), without a hit: top-dose activity change, negative = inhibition, hits mostly inhibitors; 340,000 tested, 3.4% active; AID 651820, 2012
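Infectious HCVcc-Cre (~0.5 moi) was added to cells just after compound, with cells seeded 4 h earlier at 1,000 per well. Luciferase activity after 44 h culture reported infection; substrate was incubated 15 min at room temperature before reading.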
Pf growth 48h – Primary qHTS for delayed death inhibitors of the malarial parasite plastid, 48 hour incubation; P. falciparum luciferase growth in erythrocytes, 48 h; Potency, µM (top dose mostly 28.7 µM), without a hit: at the top dose activity change, negative = inhibition, actives largely listed as inhibitors; 310,000 tested, 5.9% active
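Growth was read as firefly luciferase luminescence after a 48 h, 37 C, 5% CO2 exposure of compounds to reporter-bearing P. falciparum cultures (0.1% parasitemia, 2% hematocrit final) in Albumax-supplemented RPMI 1640.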
AMA1 RON2 block – qHTS for Inhibitors of AMA1-RON; Towards Development of Antimalarial Drug Lead: Primary Screen | Plasmodium falciparum AMA1 (3D7) - RON2 peptide interaction | AlphaScreen AMA1-biotinylated RON2 peptide binding | Potency, µM (series often up to 58.2 µM), for the others: top-dose activity change, negative = inhibition, hits mostly inhibitors | 360,000 tested, 0.2% active;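 further: 0% = vehicle wells and -100% = peptide control; nearly all actives have a fitted effect of over 45% in size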
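AMA1 (3D7) with his tag at 25 nM final met compounds first, then biotinylated RON2 peptide at 25 nM; detection used donor plus acceptor beads, 10 µg/mL apiece, read by AlphaScreen after 30 min at room temperature.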
Numbers without * were called inactive; ? = inconclusive; / = not tested or not shown; [ ] = dose if it differs, or a comment. The call rests on the fitted dose curve; in most records, active means well fitted curve in the direction sought with a large enough effect; inconclusive means small, poorly fitted or top-dose-only effect, or another doubt; inactive means no such curve, though single readings can be large; an effect the other way counts as inactive or inconclusive. Unless noted, on the % scale 0 is the no-effect control and ±100 the full control effect; potency means the concentration at half of the fitted maximal effect.

SMILES | Pf growth 96h | HCV inh | Pf growth 48h | AMA1 RON2 block
Cc1ccc(-c2nc(CN3CCCCC3)cc(CN3CCCCC3)c2O)cc1 | ? | ? | 0.828µM* | -19.5%
Cc1ccc(O)c(C(=O)c2cc(C(=O)NCCC(C)C)c(=O)n(CCC(C)C)c2)c1 | 3.29µM* | 10µM* | ? | 9.9%
Cc1cccc(Nc2cc(C)c3c(O)cccc3n2)c1C | 1.1% | ? | 0.738µM* | ?
O=C(C1CCCO1)N1CCN(S(=O)(=O)c2ccc(Cl)cc2)CC1 (centres undefined) | 37.8% | 25.5% | 6.6% | -0.8%
O=C(CSc1cn(CCNC(=O)c2cccs2)c2ccccc12)NC1CCCC1 | 1.9% | ? | -18.9% | 13.9%
CNC(=O)Oc1ccc2c(c1)[C@]1(C)CCN(C)C1N2C (some centres undefined) | 14.7µM* | -9.0% | 13.1µM* | -5.0%
COc1cccc(NC(=O)CN(C)C(=O)c2cccc(S(=O)(=O)N3CCN(c4ccccc4)CC3)c2)c1 | ? | ? | ? | 0.0%
COc1ccc(S(=O)(=O)N2CCCCC2)cc1C(=O)N1CCCC1 | 2.33µM* | -15.4% | -6.9% | 5.9%
CC(C)[C@H](CO)Nc1nc(Nc2ccc(Cl)c(C(=O)O)c2)c2ncn(C(C)C)c2n1 | ? | 18.0% | ? | 14.8%
CCCn1cnc2scc(-c3ccc(C)c(C)c3)c2c1=O | 10.4µM* | -20.8% | 2.4% | 14.1%
O=C(CSc1nnc(COc2cccc3cccnc23)o1)N1CCc2ccccc21 | -2.2% | 2.24µM* | 24.8% | 0.4%
CCC(=O)Nc1nc2ccccc2n1Cc1ccc(C)cc1 | 0.2% | -27.4% | 2.94µM* | 112.6%
CCC(C(=O)O)C1CCC(C)C(C(C)C(O)C(C)C(=O)C(CC)C2OC3(C=CC(O)[C@@]4(CC[C@](C)(C5CC[C@@](O)(CC)C(C)O5)O4)O3)C(C)CC2C)O1 (some centres undefined) | 0.213µM* | / | 0.426µM* | /
Cc1cc(C)cc(C(=O)NC(CC(N)=O)c2ccc(NC3CCCCC3)c([N+](=O)[O-])c2)c1 (centres undefined) | 20.2% | 37.9% | 11.6% | 34.0%
COc1ccccc1NS(=O)(=O)c1cccc(C(=O)N/N=C(\C)c2ccc(-n3ccnc3)cc2)c1 | 13.1µM* | -14.8% | / | 51.0%
Cc1ccc(NS(=O)(=O)c2cc(C(=O)N(C)C)ccc2C)cc1C | 41.3% | -2.7% | -10.5% | 0.7%
O=C(Oc1cccc2cccnc12)c1ccccc1 | -7.2% | / | ? | /
O=C(NCc1cccnc1)c1ccc2sc([C@H]3C[C@H](O)[C@@H](CO)O3)nc2c1 | / | / | / | 10.6%
N#C/C(=C\c1cc(Cl)c(OCc2ccc(Cl)cc2)c(Cl)c1)C(N)=O | 91.6% | / | 12.1% | /
Cc1[nH]c2ccccc2c1Cc1nnc(SCCC#N)o1 | -8.6% | ? | -22.9% | -8.0%
C=CCN1C(=O)C2(OCCCO2)c2cc(Cl)ccc21 | ? | -28.9% | -9.9% | 7.8%
CC(C)(C)n1nnnc1C(c1ccccn1)N(Cc1ccccc1)Cc1ccc(Cl)cc1 (centres undefined) | 1.47µM* | ? | 11.7µM* | -9.3%
C[C@H](CO)N1C[C@H](C)[C@@H](CN(C)C(=O)Nc2ccc(C(F)(F)F)cc2)Oc2c(NC(=O)Nc3ccccc3)cccc2C1=O | / | -14.0% | / | -9.5%
CC1(C(=O)NCc2ccccc2)CCC(=O)N1C1CCN(Cc2ccccc2)CC1 (centres undefined) | / | / | / | 6.9%
CC(=O)N1CCC(C(=O)OCc2ccccc2F)(c2ccccc2)CC1 | 0.0% | -14.2% | 6.8% | -3.4%
COC(=O)c1ccc(S(=O)(=O)NNC(=O)COc2ccc(C)cc2)cc1 | 5.22µM* | -3.9% | 22.5% | 49.1%
Cc1ccc(O)c(C(=O)CC(=O)c2ccc(Cl)cc2)c1 | ? | 22.4µM* | ? | 67.7%
COc1cccc(Cl)c1NC(=O)N1CCN(c2cc(C)nc3ccccc23)CC1 | ? | 10µM* | ? | -13.8%
O=C(CNC(=O)C1(c2ccccc2)CC1)Nc1ccc(F)c(F)c1 | 21.1% | 31.1% | 4.7% | -0.7%

Assay outcomes from PubChem.
